Bioassay records deposited in PubChem BioAssay by National Center for Advancing Translational Sciences (NCATS).
Shown are actives, neighbours in structure and some others; about 2.3% of the full set was active somewhere.
Abeta yeast res: restores growth of yeast expressing A-beta42 peptide. yeast expressing A-beta42, growth rescue, OD600, 48 h; response scale: 0% DMSO, 100% iron-clioquinol control. Potency, µM (highest dose often 46.1 µM), hits mostly activators. 410,000 tested, 0.063% active; note: potency is the fitted concentration of half-maximal effect; nearly all actives have a fitted effect of over 55% in size
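Growth rescue measured by 600 nm absorbance after 48 h yeast culture at 30 C with compound. Values normalized between DMSO and an equimolar ferric chloride plus clioquinol control.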
TDP43 rescue: rescues yeast growth from TDP-43 toxicity; TDP-43 expressing yeast growth rescue, BacTiter-Glo, 24 h; Potency, µM (top dose mostly 46.1 µM), for inactives: at the top dose growth rescue (activation), usual class: activators; 410,000 tested, 1.8% active; note: potency is the fitted concentration of half-maximal effect; % of control where 0% means no effect; nearly all actives have a fitted effect of over 50% in size
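In this qHTS, compounds that restore growth of yeast expressing TDP-43 appear as activators. Cells (OD600=0.02, galactose medium, raffinose-pregrown) are incubated with compound 24 hr at 30 deg C and growth is quantified by BacTiter-Glo.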
FUS yeast rescue: FUS proteinopathy suppression in yeast | S. cerevisiae FUS-expressing, growth rescue, OD600, 24 h | Potency, µM (series often up to 76.6 µM), actives largely listed as activators | 390,000 tested, 0.24% active | AID 1347120;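 note: potency is the fitted concentration of half-maximal effect; plate controls were DMSO vehicle for no effect and reference control for full effect; nearly all actives have a fitted effect of over 55% in size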
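Toxicity suppression screen in FUS-yeast. Cells induced with 2% galactose, starting OD 0.005, treated 24hr at 30C with compounds at multiple final concentrations; growth by OD600.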
aSyn rescue: rescues yeast growth from alpha-synuclein toxicity; Yeast expressing alpha-synuclein, growth rescue, BacTiter-Glo, 24 h; Potency, µM (doses to about 46.1 µM), without a hit: top-dose growth rescue (activation), hits mostly activators; 370,000 tested, 0.14% active; AID 652106; note: potency is the fitted concentration of half-maximal effect; % of control where 0% means no effect; nearly all actives have a fitted effect of over 65% in size
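Rescue of yeast growth: cells expressing toxic alpha-synuclein, induced in galactose at OD600 0.02, incubated with compound 24 h at 30 C. ATP luminescence quantified growth; inhibitors of toxicity appear as activators.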
Akt phos inh: inhibitors of Akt phosphorylation; Neuro2A IGF-stimulated pAkt S473 HTRF, 20 min; stronger effect = lower value; activity change, % for hits at 50 µM; 360,000 tested, 0.32% active; AID 651550; in the data active = activity change below about -80%; inconclusive = mostly about -51% to -80%; note: % is set by controls: 0 for no effect and ±100 for the full control effect
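Single-point screen (50 µM final compound) in Neuro2A cells stimulated 20 min with 6 nM IGF at 37 deg C. After lysis, Ser473-phosphorylated Akt read by HTRF (ex 330 nm, em 615/665 nm) as the 665/615 ratio.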
The depositor's hits bear a star; i = inactive; ? = inconclusive; nt = no result given; [ ] = dose if it differs, or a comment. Unless noted, calls come from the whole dose curve; as a rule, active = well fitted curve in the direction sought with a large enough effect; inconclusive = small, poorly fitted or top-dose-only effect, or another doubt; inactive = no such curve, though single readings can be large; an effect the other way counts as inactive or inconclusive.

SMILES | Abeta yeast res | TDP43 rescue | FUS yeast rescue | aSyn rescue | Akt phos inh
Cn1cc(-c2cc3n(n2)CCC(=O)N3CCCC(=O)Nc2ccc(F)cc2F)c2ccccc21 | i | -1% | ? | nt | nt
CCC(C)Sc1ccc([C@@H]2[C@@H]3C(=O)N(C)C(=O)[C@@H]3[C@]3(C(=O)OC)CCCCN23)cc1OC (some centres undefined) | i | ? | i | 16% | i
Cc1ccc2c(c1)c1c3n2CCN(C(=O)C2CC2)C3CCC1 (centres undefined) | i | 28µM* | i | 2% | i
Cc1occc1C(=O)Nc1cccc(Cl)c1Cl | i | 11µM* | i | -6% | i
O=C(C1CCCN(S(=O)(=O)c2cc(Cl)ccc2Cl)C1)N1CCCCCC1 (centres undefined) | i | 11µM* | nt | 3% | i
CCCCSc1nc(-c2ccc(OC)cc2)ccc1C#N | i | -3% | i | 4% | nt
COc1ccc([N+](=O)[O-])cc1NC(=O)CSCc1ccccc1C | i | 13µM* | nt | 5% | i
O=c1[nH]cnc2c1ncn2[C@H]1C[C@H](O)[C@@H](CO)O1 | nt | nt | nt | 0% | nt
Cc1ccc(C(=O)Nc2c(-c3ccccc3)nc3ccccn23)cc1C | i | 25% | i | nt | nt
CCNc1nc(Oc2ccc(C(=O)OC)cc2)nc(SC)n1 | i | 0% | i | 3% | i
CC1(C)CC(=O)c2cc(-c3nc(-c4ccccc4)cs3)c(=O)[nH]c2C1 | i | 18% | i | nt | nt
COc1ccc(C(=O)CCC(=O)Nc2cccc(C(C)=O)c2)cc1 | i | 4% | i | nt | nt
Cc1ccc(CN(C(=O)COc2ccc(Br)cc2)c2ccccn2)o1 | i | ? | i | nt | nt
Cc1c(/C=C/C(=O)c2ccc(Cl)s2)cnn1C | i | 13µM* | i | 3% | i
COc1ccc(OC)c(/C(O)=C/C(=O)C(=O)Nc2cc(C)cc(C)c2)c1 | i | -3% | i | -3% | -106%*
Cc1ccc2nc(NC(=O)C3=NN(c4ccccc4)C(=O)CC3)sc2c1 | i | 16µM* | ? | -1% | i
COc1cc2ccccc2cc1C(=O)N1CCN(c2ccccc2O)CC1 | i | 13µM* | ? | 1% | i
COc1ccc(NC(=O)CSCc2cnn(-c3ccccc3)c2-n2cccc2)cc1 | i | 16µM* | ? | nt | nt
O=C(Nc1nc(-c2ccccn2)cs1)c1ccc2c(c1)OCCO2 | 13µM* | ? | i | ? | i
COc1ccc(NC(=O)c2cc(-c3cc(F)ccc3OC)n[nH]2)cn1 | i | 20µM* | i | -23% | i
CCc1ccccc1Nc1nc2ccccc2n2cnnc12 | i | 13µM* | i | nt | nt
CCc1cccc(NC(=O)Cn2nc(-c3ccc(OC)cc3)ccc2=O)c1 | i | ? | i | nt | nt
O=C(NC(=S)NC1CCCc2ccccc21)c1ccco1 (centres undefined) | 11µM* | ? | i | -11% | i
COc1ccccc1NC(=O)c1ccc(-c2nc(COc3ccc(C)cc3)c(C)o2)cc1 | i | 14% | i | nt | nt
CCc1nn2c(-c3ccco3)ccnc2c1-c1ccc(F)cc1 | i | 17% | i | nt | nt
SMILES | Abeta yeast res | TDP43 rescue | FUS yeast rescue | aSyn rescue | Akt phos inh
Cc1cccc2c1nc(-c1ccccc1)n1cnnc21 | i | 14µM* | i | 2% | i
N#CCSc1nc2c(cc1C#N)CCCCCC2 | i | 16µM* | i | 14% | i
Cc1c(C2=CCN(S(=O)(=O)c3ccc(Cl)cc3)CC2)c2ccccc2n1CC(=O)N1CCCC1 | i | -13% | i | nt | nt
CC(C)c1ccc(N2C(=O)CSC23C(=O)N(C)c2ccccc23)cc1 (centres undefined) | i | 26% | i | -14% | nt
COc1ccc(NC(=O)CN(C)C(=O)c2cn(-c3ccccc3)nc2-c2ccc(F)cc2)cc1 | i | 25µM* | ? | -11% | i
Cc1cccc(CCNc2ncnc3onc(-c4ccc(Cl)cc4)c23)c1 | i | 35µM* | i | nt | nt
O=C1Cc2ccccc2C(=O)N1 | i | 22µM* | i | -8% | i
O=C1CCCCC1C(Nc1ccc(Cl)cc1)c1ccccc1 (centres undefined) | i | ? | i | -2% | i
